Experimental data from PubChem BioAssay (EPA / NIEHS).
Calls of active or inactive are those of the source. Rule for the calls: active = hit-call score of the fitted dose curve at least 0.9, where 1 is the maximum; inactive = score below 0.9.

Test: ATG_GRE_CIS: Attagene CIS-FACTORIAL HepG2 Assay for human Glucocorticoid Response Elements (GRE) (AID 2282947)
Details: HepG2 GRE cis-reporter, Attagene multiplex mRNA; actives raise or lower the signal
Protocol: ATG_CIS is a cell-based, multiplexed-readout assay that uses HepG2, a human liver cell line, with measurements taken at 24 hours after chemical dosing in a 24-well plate.ATG_GRE_CIS is one of 52 assay component(s) measured or calculated from the ATG_CIS assay. It is designed to make measurements of mRNA induction, a form of inducible reporter, as detected with fluorescence intensity signals by Reverse transcription polymerase chain reaction (RT-PCR) and Capillary electrophoresis technology.Data from the assay component ATG_GRE_CIS was analyzed into 1 assay endpoint. This assay endpoint, ATG_GRE_CIS, was analyzed with bidirectional fitting relative to DMSO as the negative control and baseline of activity. Using a type of inducible reporter, measures of mRNA for gain or loss-of-signal activity can be used to understand the reporter gene at the transcription factor-level as they relate to the gene NR3C1. Furthermore, this assay endpoint can be referred to as a primary readout, because this assay has produced multiple assay endpoints where this one serves a reporter gene function. To generalize the intended target to other relatable targets, this assay endpoint is annotated to the nuclear receptor intended target family, where the subfamily is steroidal.
Human liver HepG2 cells are transiently transfected with multiple reporter transcription units (MRTUs) in 6-well plates using FuGene 6 reagent (Roche; 3 ml FuGene/1 mg DNA). The MRTU constructs are regulated by a cis-regulating element (promoter). […] A major difference between the CIS and TRANS system is that in CIS activities of endogenous TFs are measured, whereas the TRANS assay evaluates changes in activities of exogenous, chimeric NR-Gal4 proteins. […] At the end of 24 hour incubation, total RNA was isolated using TriZol reagent (Invitrogen). The isolated RNA is then reverse-transcribed using oligo(dT) primer and Mo-MLV reverse transcriptase (Invitrogen) with DNAse I (Ambion) treatment for 30 min. The one-tenth of the produced cDNA was amplified by PCR using Taq DNA polymerase (Invitrogen) and two reporter sequence-specific primers. The PCR products were fluorescently labeled by primer extension with 6-arboxyfluorescein (6-FAM) 5'-labeled reporter sequence-specific primer (2 min at 95 C, 20 s at 68 C and 10 min at 72 C) and these products were digested with 5U of HpaI (New England Biolabs) for 2h at 37 C. The fragments were purified using Qiaquick PCR columns (Qiagen), analyzed on an ABI 3130xL genetic analyzer (Applied Biosystems) with peak positions identified by using a set of X-rhodamine (ROX)-labeled MapMarker1000 molecular weight standards (BioVentures). The raw capillary electrophoresis data was processed using Attagraph software (Attagene).

SMILES | outcome | AC50
CCCC(C)C(=O)OCC (stereo not given) | inactive | –
C/C=C/C=C/CCCCCCCO | inactive | –
CCOC(=O)C1=NN(c2ccc(Cl)cc2Cl)C(C)(C(=O)OCC)C1 (stereo not given) | inactive | –
Cc1c(Cl)cccc1Cl | inactive | –
CC(C)(O)Cc1ccccc1 | inactive | –
CC1=CC(C)C(C=O)CC1 (stereo not given) | inactive | –
CO[Si](CCCS)(OC)OC | inactive | –
CC(=O)C(C)C | inactive | –
Clc1cccnc1 | inactive | –
CCOC(=O)CC(=O)c1ccccc1 | inactive | –
CCCCCCC=O | inactive | –
CC(C=O)c1ccccc1 (stereo not given) | inactive | –
CC(=O)OCC=C(C)C | inactive | –
[Cl][Sc]([Cl])[Cl] | inactive | –
C=C(C)C1CC=C(C)C(OC(C)=O)C1 (stereo not given) | inactive | –
O=C(O[C@@H]1Cc2c(O)cc(O)cc2O[C@@H]1c1cc(O)c(O)c(O)c1)c1cc(O)c(O)c(O)c1 | inactive | –
C1CCSC1 | inactive | –
CCOC(=O)c1ccccc1C | inactive | –
CC(C)CCCCCOC(=O)CS | inactive | –
CCCC1CCCC(=O)O1 (stereo not given) | inactive | –

SMILES | outcome | AC50
CC(C)=CCCC(C)=CC#N | inactive | –
CC(=O)OCCc1ccccc1 | inactive | –
CCCCCCCCCCCCc1ccc(O)cc1 | inactive | –
CCCCCCCCCC[N+](C)(CCCCCCCCCC)CCC[Si](OC)(OC)OC | – | 18.4 µM (active)
CCC[Si](OC)(OC)OC | inactive | –
CC(C)c1cccc(C(C)C)c1N | inactive | –
C=CC(=O)OCC(C)OCC(C)OCC(C)OC(=O)C=C (stereo not given) | inactive | –
CCNc1nc(NC(C)(C)C)nc(OC)n1 | inactive | –
O=c1c(O)c(-c2ccc(O)cc2O)oc2cc(O)cc(O)c12 | inactive | –
CCOC(=O)[C@H](O)[C@@H](O)C(=O)OCC | inactive | –
CC(CCC(=O)O)(c1ccc(O)cc1)c1ccc(O)cc1 | inactive | –
CCCCCCCO | inactive | –
CCCCCCCCCCCC(=O)N(C)CC(=O)O | inactive | –
Cc1c(C(=O)c2c[nH]n(C)c2=O)ccc(S(C)(=O)=O)c1C1=NOCC1 | inactive | –
CN(C)Cc1cc(CN(C)C)c(O)c(CN(C)C)c1 | inactive | –
Oc1ccc(-c2ccccc2)c(Cl)c1 | inactive | –
C=CC(=O)NCOCCCC | inactive | –
CC1OC(=O)C(C)OC1=O (stereo not given) | inactive | –
CCCCCCCCCC(C)=O | inactive | –
c1ccc2cnccc2c1 | inactive | –
